Measured values reported in PubChem BioAssay (NCI).
The panel holds about 83,000 compounds, 20% with a hit somewhere; the sample as a whole holds those more often.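 Plates (96-well) were seeded with cells, treated with compound at one concentration, and incubated for 48 hours before percent growth was determined.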 A number with no mark means an inactive call. Active and inactive are the calls of the source. The calls were made as follows: active = growth percent below 10; inactive = the rest.

Tested on: HL-60(TB) leukemia
Assay: NCI-60 one-dose screen, 48 h (100 = growth as untreated, 0 = no growth, -100 = all killed)
Settings: 10 µM unless noted

| Structure (SMILES) | growth |
| --- | --- |
| Cc1ccc2c(n1)C(=O)C(Br)=C(C1CCCC1)C2=O | 76.1% |
| N#C/C(=C\c1ccc(F)cc1)n1nc2cccc(F)c2n1 | 8.65% (active) |
| COc1ccc(/C=C/C(=O)c2cc3c(N)c(C(=O)Nc4cccc(Cl)c4C)sc3nc2C)cc1 | 4.92% (active) |
| FC(F)(F)c1cccc([Si](F)(c2cccc(C(F)(F)F)c2)c2cccc(C(F)(F)F)c2)c1 | 80.5% |
| CS(=O)(=O)c1ccc(C(=O)N/N=C/c2cccc3ccccc23)cc1 | 37.5% |
| COc1cc2c(cc1-c1c(C)noc1C)ncc1nc(C3CCCCC3)n([C@H](C)COC(F)F)c12 | 31% |
| COc1ccc(/C=N/C2=C(C#N)C(c3ccccc3)c3ccc4ccccc4c3O2)cc1 (stereo not given) | 1.71% (active) |
| O=c1c2c3c(sc2n2c(CCl)nnc2n1Cc1ccccc1)CCCC3 | -59.8% (active) |
| CN(C)c1ccc(-c2cc(-c3ccc(Nc4nc(Nc5ccc(Cl)cc5)nc(Nc5ccc(Cl)cc5)n4)cc3)nc(N)c2C#N)cc1 | 68% |
| c1ccc(-c2n(Cc3ccc4ccccc4c3)c3ccccc3[n+]2Cc2ccc3ccccc3c2)cc1 | -49.3% (active) |
| CCC(=O)Sc1ccccc1C(=O)Nc1ccc(Cl)cc1 | 37.6% |
| CCCCN1C(=O)/C(=c2\sc3n(c2=O)NC2C(N=3)N(CC)C(=O)N2CC)c2ccccc21 (stereo not given) | 21.3% |
| O=c1ccc2nc(-c3ccccc3)nn(-c3ccccn3)c-2c1 | -28.1% (active) |
| NC(=O)C(O)(c1ccccc1)c1ccccc1 | 99% |
| CCN(CC)CC(O)c1cc(-c2ccc(Cl)cc2)nc2cc(Cl)ccc12 (stereo not given) | 17.9% |
| CC1=CCC(OC(=O)C(C)(C)CC(O)(C(C)O)C(O)C2(C)C=CC(Cc3ccc(C(C)C)cc3)(C(C)C)CC2)(C(C)C)CC1 (stereo not given) | 95.9% |
| C/C(=N/NC(=S)Nc1ccccc1)c1nc2ccc(Cl)cc2[nH]1 | -11.7% (active) |
| COc1ccccc1C(=O)Nc1cccc(NC(=O)c2ccoc2C)c1 | -18.3% (active) |
| CCCCCCN(CCCCCC)CC(O)c1cccc2ccc(Cl)cc12 (stereo not given) | 69.5% |
| N#C/C(=C\c1ccc2c(c1)OCO2)c1ccccc1 | 62% |

| Structure (SMILES) | growth |
| --- | --- |
| N#Cc1c(-c2ccccc2)nc2c(c(-c3ccccc3)nn2-c2ccccc2)c1-c1ccc(N2CCCCC2)cc1 | 95.8% |
| N=C(N)c1ccc(-c2ccc(-c3ccccc3)o2)o1 | -17% (active) |
| CC1CC(O)CC(C)(C)C1.CC1CC(O)CC(C)(C)C1.CC1CC(O)CC(C)(C)C1.CC1CC(O)CC(C)(C)C1.[Ti] (stereo not given) | 104% |
| COc1cc(NS(=O)(=O)c2ccc(-c3cnc(C4CC4)o3)cc2)ccc1F | 1.92% (active) |
| ON=C(C1CCCCC1)C1CCCCC1 | 96.7% |
| O=c1oc2ccc(F)cc2c(=O)n1-c1ccc(I)cc1F | -42.8% (active) |
| CC1(C)NCCC[C@]2(C)[C@H]3CC(=O)[C@H]4[C@@H]5C[C@](C)(CO)CC[C@]5(C)CC[C@@]4(C)[C@]3(C)CC[C@@H]12 | 102% |
| COc1cc2c(c(OC)c1OC)C(=O)CC(c1cccc(C(=O)Nc3cccc(Br)c3)c1)O2 (stereo not given) | 91.8% |
| N#C/C(=C\c1ccc(Cl)cc1Cl)C(=O)Nc1ncc(Cc2ccc(Cl)c(Cl)c2)s1 | 98.8% |
| O=Nc1ccc(O)cc1 | 77% |
| C=CCn1c(SCC(=O)Nc2ccc(/C(C)=N/O)cc2)nnc1-c1cc(-c2ccc(S(N)(=O)=O)cc2)nc2ccccc12 | 7.74% (active) |
| Cc1onc(-c2c(F)cccc2Cl)c1-c1ncc(-c2ccc(Cl)cc2)o1 | 36.4% |
| CCNCCNc1c(C)c(-c2ccc(C(F)(F)F)cc2)c(C#N)c2nc3ccccc3n12 | 74% |
| COc1ccc(-c2nn(-c3cccc(NC(=O)Nc4ccc(Cl)c(C(F)(F)F)c4)c3)cc2-c2ccncc2)cc1Cl | -11.3% (active) |
| O=S(=O)(NCCCNc1cc(-c2cn(-c3ccccc3)nc2-c2cccc(O)c2)ccn1)c1ccc(F)cc1 | 30.5% |
| Oc1ccccc1N=Cc1ccccc1 | 84.2% |
| N=C(N)SCc1cccc2c(CSC(=N)N)cccc12 | 93.4% |
| CC1(C)C2CCC1(C)C1(C2)OCCS1 (stereo not given) | 91.3% |
| CCNCCCn1c2c(c3ccc([N+](=O)[O-])cc3c1=O)C(=O)c1cc(OC)cnc1-2 | -36% (active) |
| CC(C)(C)C(=O)CCCCCCCC/C=C/CCCC(O)c1ccco1 (stereo not given) | 75% |
